Data from PubChem BioAssay (NCATS).
Results filed as inconclusive are left out. Activity calls are given as the source filed them. The call rests on the fitted dose curve; in most records, active means well fitted curve in the direction sought with a large enough effect; inconclusive means small, poorly fitted or top-dose-only effect, or another doubt; inactive means no such curve, though single readings can be large; an effect the other way counts as inactive or inconclusive.

Tests used:
[1] = Cell Viability - H-4-II-E (AID 543);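 further: cells exposed to compound for 40 hours; on the % scale 0 is the no-effect control and ±100 the full control effect; nearly all actives have a fitted effect of over 35% in size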
Summary of the method: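 Here, cytotoxicity is measured in the rat hepatoma line H-4-II-E as loss of intracellular ATP after 40 hr compound treatment, detected by luciferase luminescence.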

[2] = Cell Viability - SH-SY5Y (AID 544); details: SH-SY5Y neuroblastoma cell viability; viability change, negative = cytotoxic: at 92.2 µM (top of the series);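 further: cells exposed to compound for 40 hours; nearly all actives have a fitted effect of over 55% in size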
Summary of the method: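 Cytotoxicity is scored as a concentration-dependent fall in intracellular ATP in human SH-SY5Y cells treated 40 hr in complete culture medium. Potency is expressed as AC50 from a Hill equation fit.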

[3] = Cell Viability - Renal Proximal Tubule (AID 545);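 further: cells exposed to compound for 40 hours; nearly all actives have a fitted effect of over 40% in size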
Summary of the method: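 Primary rat renal proximal tubule cells (1000/well) were treated with compounds for 40 hr at 37 °C in complete medium. Intracellular ATP was measured by CellTiter-Glo luminescence, and AC50 values came from Hill-equation fits of concentration-response data.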

[4] = Cell Viability - Mesenchymal (AID 546);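 further: cells exposed to compound for 40 hours before reading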
Summary of the method: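 Normal human renal glomerulus-derived kidney mesenchymal cells, 1000 per well in complete medium, were treated with compounds for 40 hr at 37 °C. Viability was read as intracellular ATP by CellTiter-Glo luminescence; AC50 values came from Hill-equation fits of qHTS concentration-response data.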

[5] = Cellular Toxicity (caspase-3) HepG2 (AID 654);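 further: cells exposed to compound for 16 hours before reading; 0% = DMSO alone and 100% = caspase signal from 100 µM tamoxifen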
Summary of the method: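 qHTS, HepG2, 1500 cells/well, complete medium; cpd 16 h 37 °C; Caspase-Glo 3/7, 20 min RT; lum. Norm: DMSO vs 100 uM tamoxifen; AC50 Hill fit.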

[6] = Cellular Toxicity (caspase-3) Jurkat (AID 655); details: Jurkat caspase-3 activation, luminescence; caspase-3 activation: at 92.2 µM (top of the series), DMSO = 0%, tamoxifen = 100%;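 further: cells exposed to compound for 16 h at 37 °C before reading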
Summary of the method: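 Jurkat cells (5000/well) in complete medium were treated with compounds for 16 hr at 37 °C, then Caspase-Glo 3/7 luminescence was read after 20 min at room temperature. Data normalized to DMSO (basal) and 100 uM tamoxifen (100%); AC50 from Hill fit.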

[7] = Cellular Toxicity (caspase-3) SHSY5Y (AID 657)
Summary of the method: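 SH-SY5Y human neuroblastoma cells (1500/well) were treated with compounds for 16 h at 37 °C, then Caspase-Glo 3/7 luminescence was read after 1 h at room temperature. Data normalized to DMSO and 10 uM staurosporine; AC50 from Hill fits.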

[8] = Cellular Toxicity (caspase-3) BJ (AID 658);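 further: 0% = DMSO basal and 100% = 10 µM staurosporine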
Summary of the method: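 Luminescent aminoluciferin-substrate cleavage reports caspase 3/7 activity in normal human BJ fibroblasts after 16 hr compound exposure at 37 °C. Normalized to DMSO (basal) and 10 uM staurosporine (100%); AC50 from Hill fit of concentration-response.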

[9] = Cellular Toxicity (caspase-3) MRC-5 (AID 659);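 further: 0% = DMSO basal and 100% = 10 µM staurosporine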
Summary of the method: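 Luminescence from caspase-cleaved aminoluciferin substrate (Caspase-Glo 3/7, 1 hr RT) reports caspase 3/7 activity in MRC-5 lung fibroblasts after 16 hr compound exposure. Normalized to DMSO basal and 10 uM staurosporine as 100%; AC50 from Hill fits.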

[10] = Cellular Toxicity (caspase-3) Mesangial (AID 660); details: mesangial cells, normalized: DMSO 0%, 100 µM tamoxifen 100%; at 91.7 µM (top of the series);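 further: combined caspase 3 and 7 activity read by Caspase-Glo luminescence; cells exposed to compound for 16 h before the caspase read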
Summary of the method: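 Concentration-response qHTS: compound-induced rise in caspase 3/7 luminescence in human mesangial cells after 16 h, normalized to DMSO and 100 uM tamoxifen controls.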

[11] = Cellular Toxicity (caspase-3) SK-N-SH (AID 661);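 further: 0% = DMSO basal and 100% = 10 µM staurosporine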
Summary of the method: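 Caspase 3/7 activation is measured as a luminescence increase from aminoluciferin released by substrate cleavage in SK-N-SH cells after 16 hr compound treatment; values are AC50 from concentration-response curves.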

[12] = Cellular Toxicity (caspase-3) H-4-II-E (AID 663); details: H-4-II-E rat hepatoma, scaled: DMSO 0%, 100 µM tamoxifen 100%; at 92.2 µM (top of the series);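 further: cells exposed to compound for 16 hr before readout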
Summary of the method: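 Luminescence from caspase-cleaved aminoluciferin substrate, read 20 min after reagent addition, reports caspase 3/7 activation in rat H-4-II-E cells after 16 hr compound exposure. Normalized to DMSO (basal) and 100 uM tamoxifen (100%); AC50 from Hill fits.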

[13] = Cellular Toxicity (caspase-3) Hek293 (AID 664); details: HEK293 caspase-3 activation, DMSO = 0%, 100 µM tamoxifen = 100%; at 92.2 µM (top of the series);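 further: cells exposed to compound for 16 h at 37 °C before readout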
Summary of the method: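 Activation of caspase-3/7 is measured as increased luminescence from cleaved peptide-aminoluciferin substrate in HEK293 cells treated 16 hours at 37 °C. AC50 values come from Hill-equation fits of concentration-response data.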

[14] = Cellular Toxicity (caspase-3) N2a (AID 665);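 further: compound exposure lasted 16 h at 37 °C before readout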
Summary of the method: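 Plated mouse neuroblastoma N2a cells received titrated compounds for 16 h in complete medium. Caspase activity was then detected with a peptide-aminoluciferin luminescent reagent.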

[15] = Cellular Toxicity (caspase-3) NIH 3T3 (AID 666);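 further: 0% = DMSO basal and 100% = 100 µM tamoxifen stimulation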
Summary of the method: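 Concentration-response qHTS in NIH 3T3 mouse fibroblasts scores caspase-3/7 activation as rising luminescence after 16 hr compound exposure. Signals are scaled between DMSO-only and 100 uM tamoxifen.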

[16] = Cellular Toxicity (caspase-3) Renal Proximal Tubule (AID 667); details: Potency: caspase-3 activation;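 further: cells exposed to compound for 16 hours at 37 °C before detection; 0% = DMSO basal and 100% = 10 µM staurosporine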
Summary of the method: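 Primary rat proximal tubule cells, 1000/well, 5 h plating at 37 °C, then compound 16 h at 37 °C. Caspase-Glo 3/7 reagent, 1 h RT, luminescence. Normalized to DMSO (basal) and 10 uM staurosporine (100%); Hill-fit AC50.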

[17] = target: Cytochrome P450 3A4 (Homo sapiens) (UniProt P08684); assay: qHTS Assay for Inhibitors and Substrates of Cytochrome P450 3A4 (AID 884); further: on the % scale 0 is the no-effect control and ±100 the full control effect; nearly all actives have a fitted effect of over 50% in size
Cytochrome P450 3A4 (Homo sapiens), sequence (P08684 whole entry, looked up): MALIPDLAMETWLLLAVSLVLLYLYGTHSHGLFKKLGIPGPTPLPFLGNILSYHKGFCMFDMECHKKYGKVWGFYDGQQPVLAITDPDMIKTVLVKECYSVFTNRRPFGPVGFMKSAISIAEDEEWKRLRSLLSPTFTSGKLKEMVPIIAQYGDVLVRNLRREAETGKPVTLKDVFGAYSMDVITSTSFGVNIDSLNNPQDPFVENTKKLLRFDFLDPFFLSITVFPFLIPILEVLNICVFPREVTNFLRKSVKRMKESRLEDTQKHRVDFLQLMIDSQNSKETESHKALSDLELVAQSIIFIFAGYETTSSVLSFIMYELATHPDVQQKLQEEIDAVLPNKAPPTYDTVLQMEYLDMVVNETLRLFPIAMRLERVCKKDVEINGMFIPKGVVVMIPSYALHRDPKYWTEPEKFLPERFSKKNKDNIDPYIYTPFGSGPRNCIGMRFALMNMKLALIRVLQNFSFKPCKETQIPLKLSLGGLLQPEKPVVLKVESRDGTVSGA
Summary of the method: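 20 nM human CYP3A4 with 25 uM Luciferin-PPXE (at KM) in 200 mM KPO4, preincubated 10 min with compound; NADPH regeneration started a 60 min RT reaction. Luciferin detected by luminescence, normalized to 57 uM ketoconazole as full inhibition.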

[18] = Cell Viability - LYMP2-001 (AID 921);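 further: 0% = DMSO only and full inhibition = tetraoctylammonium bromide control wells; nearly all actives have a fitted effect of over 70% in size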
Summary of the method: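 Human lymphoblastoid cells (Coriell), 2500 per well, were preincubated 5 hr at 37 C, then exposed to compounds in complete medium for 24 hr at 37 C. Cellular ATP was read by CellTiter-Glo luminescence; AC50 from Hill fits of concentration-response data.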

[19] = Cellular Toxicity (caspase-3) HUV-EC-C (AID 656)
Summary of the method: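 HUV-EC-C endothelial cells, 1000/well, were pre-incubated 5 hr at 37°C, then exposed to compounds for 16 hr at 37°C. Caspase-Glo 3/7 luminescence was read after 20 min at room temperature. AC50 came from Hill fits, normalized to DMSO and 100 uM tamoxifen.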

CCNS(=O)(=O)c1ccc(C)cc1
inactive: Potency [1] | Potency [2] | Potency [3] | Potency [4] | Potency [5] | caspase-3 activation [6] 2.46% | outcome [7] | outcome [8] | outcome [9] | caspase-3 activation [10] -0.106% | outcome [11] | caspase-3 activation [12] -1.14% | caspase-3 activation [13] -2.66% | outcome [14] | outcome [15] | Potency [16] | Potency [17] | Potency [18]

CC(C)(O)CCC(C)(C)O
inactive: Potency [1] | Potency [2] | Potency [3] | Potency [4] | Potency [5] | caspase-3 activation [6] 0.189% | outcome [7] | outcome [8] | outcome [9] | caspase-3 activation [10] -1.06% | outcome [11] | caspase-3 activation [12] 0.513% | caspase-3 activation [13] 5.12% | outcome [14] | outcome [15] | Potency [16] | Potency [17] | Potency [18]

CC(C)Cc1nccs1
inactive: Potency [1] | Potency [2] | Potency [3] | Potency [4] | Potency [5] | caspase-3 activation [6] 1.45% | outcome [19] | outcome [7] | outcome [9] | caspase-3 activation [10] 1.49% | outcome [11] | caspase-3 activation [12] 0.155% | caspase-3 activation [13] 2.01% | outcome [14] | outcome [15] | Potency [16] | Potency [17] | Potency [18]

Cc1cccc(C(=O)O)c1
inactive: Potency [1] | Potency [2] | Potency [3] | Potency [4] | Potency [5] | caspase-3 activation [6] -6.77% | outcome [19] | outcome [7] | outcome [9] | caspase-3 activation [10] -1.17% | outcome [11] | caspase-3 activation [12] -1.62% | caspase-3 activation [13] -3.34% | outcome [14] | outcome [15] | Potency [16] | Potency [17] | Potency [18]

FC(F)(F)c1cccc(Cl)c1
inactive: Potency [1] | Potency [2] | Potency [3] | Potency [4] | Potency [5] | caspase-3 activation [6] -0.146% | outcome [19] | outcome [7] | outcome [9] | caspase-3 activation [10] -0.53% | outcome [11] | caspase-3 activation [12] 0.296% | caspase-3 activation [13] 0.768% | outcome [14] | outcome [15] | Potency [16] | Potency [17] | Potency [18]

CC(=O)C1(C)CC2=C(CCCC2(C)C)CC1C (configuration not stated)
inactive: Potency [1] | Potency [2] | Potency [3] | Potency [4] | Potency [5] | caspase-3 activation [6] -0.117% | outcome [19] | outcome [7] | outcome [8] | caspase-3 activation [10] 1.57% | outcome [11] | caspase-3 activation [12] 1.88% | caspase-3 activation [13] 2.01% | outcome [14] | outcome [15] | Potency [16] | Potency [17] | Potency [18]

CCOC(=O)C(C)C(C)=O (configuration not stated)
inactive: Potency [1] | Potency [2] | Potency [3] | Potency [4] | Potency [5] | caspase-3 activation [6] 3.08% | outcome [19] | outcome [7] | outcome [8] | caspase-3 activation [10] 1.11% | caspase-3 activation [12] 0.941% | caspase-3 activation [13] -0.825% | outcome [14] | outcome [15] | Potency [16] | Potency [17] | Potency [18]

CC1CCCO1 (configuration not stated)
inactive: Potency [1] | Potency [2] | Potency [3] | Potency [4] | Potency [5] | caspase-3 activation [6] 1.31% | outcome [19] | outcome [7] | outcome [8] | caspase-3 activation [10] -0.0447% | outcome [11] | caspase-3 activation [12] -0.992% | caspase-3 activation [13] -1.6% | outcome [14] | outcome [15] | Potency [16] | Potency [17] | Potency [18]

ClCCl
inactive: Potency [1] | Potency [2] | Potency [3] | Potency [4] | Potency [5] | caspase-3 activation [6] 1.06% | outcome [19] | outcome [7] | outcome [9] | caspase-3 activation [10] -1.27% | outcome [11] | caspase-3 activation [12] -0.724% | caspase-3 activation [13] 1.14% | outcome [14] | outcome [15] | Potency [16] | Potency [17] | Potency [18]

O=[N+]([O-])c1ccc(CCO)cc1
inactive: Potency [1] | Potency [2] | Potency [3] | Potency [4] | Potency [5] | caspase-3 activation [6] -1.91% | outcome [19] | outcome [7] | outcome [9] | caspase-3 activation [10] -1.2% | outcome [11] | caspase-3 activation [12] 0.267% | caspase-3 activation [13] -3.11% | outcome [14] | outcome [15] | Potency [16] | Potency [17]

CC(C)(C)OCC1CO1 (configuration not stated)
inactive: Potency [1] | Potency [2] | Potency [3] | Potency [4] | Potency [5] | caspase-3 activation [6] 0.113% | outcome [7] | outcome [8] | outcome [9] | caspase-3 activation [10] 0.391% | outcome [11] | caspase-3 activation [12] 0.741% | caspase-3 activation [13] 2.04% | outcome [14] | outcome [15] | Potency [16] | Potency [17] | Potency [18]

Cc1c(C(=O)O)cccc1[N+](=O)[O-]
inactive: Potency [1] | Potency [2] | Potency [3] | Potency [4] | Potency [5] | caspase-3 activation [6] 1.11% | outcome [19] | outcome [7] | outcome [9] | caspase-3 activation [10] -0.447% | outcome [11] | caspase-3 activation [12] -0.261% | caspase-3 activation [13] 1.44% | outcome [14] | outcome [15] | Potency [16] | Potency [17] | Potency [18]

OC/C(Br)=C(\Br)CO
inactive: Potency [1] | Potency [2] | Potency [3] | Potency [4] | Potency [5] | caspase-3 activation [6] 3.75% | outcome [19] | outcome [7] | outcome [8] | caspase-3 activation [10] 0.44% | outcome [11] | caspase-3 activation [12] -0.67% | caspase-3 activation [13] 0.816% | outcome [14] | outcome [15] | Potency [16] | Potency [17] | Potency [18]
